# Laboratory results as given in PubChem BioAssay AID624331 (National Center for Advancing Translational Sciences (NCATS), 2012).
# Results filed as inconclusive are left out. A number with no mark means an inactive call. Calls of active or inactive are those of the source. Calls come from the whole dose curve; as a rule, active = well fitted activation curve with a large enough effect; inconclusive = small, poorly fitted or top-dose-only effect; inactive = no such curve, though single readings can be large or run the other way.
# Assay: qHTS assay for re-activators of p53 using a Luc reporter: Hit Validation with no p53 Expressed; for activity change, positive = activation: 0% is about no effect
# Conditions: p53-null cells, luciferase reporter counter-screen; series mostly up to 46.1 µM; activity change, positive = activation: at the top concentration
# Method in brief: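 Counter-screen of primary hits in a cell line not transfected with p53, in Opti-MEM with 10% FBS; compounds at several concentrations (10 mM stock, 1:5; top 46.1 µM in well), 24 h at 37 deg C, 5% CO2. Luminescence read after 10 min with Amplite reagent.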
# Potency is the fitted concentration of half-maximal effect.
Compound,"activity change, positive = activation",Potency
CCc1ccc(N=c2c([N+](=O)[O-])nn(-c3ccccc3)n2O)cc1,-0.218%,–
Cc1ccc(NC(=O)C2CCCO2)cc1[N+](=O)[O-] (stereo not given),-2.44%,–
CC(Cc1ccccc1)NC(=O)c1ccc([N+](=O)[O-])cc1 (stereo not given),49.8%,–
COc1ccc2c(c1OC)C(=O)OC2Nc1nc(-c2cc3ccccc3oc2=O)cs1 (stereo not given),12.4%,–
COc1ccc2cc(C3(C)NC(=O)N(CC(=O)Nc4c(C)n(C)n(-c5ccccc5)c4=O)C3=O)ccc2c1 (stereo not given),-34.1%,–
CNc1ccc(/C=C/C(=O)c2ccc(C)cc2)cc1[N+](=O)[O-],4.5%,–
Cc1cccc(NC(=S)NC(=O)C2CC2)c1,19.6%,–
Clc1ccc(Nc2nc(-c3cccs3)cs2)nc1,32.8%,–
CC(=O)c1c(C)[nH]c(C(=O)OCC(=O)c2ccc(C)s2)c1C,-28.2%,–
Cc1cc(C(=O)Cn2nnc3ccccc3c2=O)c(C)n1Cc1cccs1,9.81%,–
O=C(Nc1cccnc1Cl)c1cc(-c2ccccc2O)on1,49%,–
Cc1ccc2nc(NC(=O)c3ccc(Cl)s3)sc2c1,12.4%,–
O=C(Nc1ccc(CN2CCOCC2)cc1)c1cc2ccccn2n1,9.72%,–
COc1ccc2nc(NC(=O)Nc3ccccc3OC)sc2c1,-21.1%,–
O=C(Nc1cccc(N=Cc2cc(Cl)cc(Br)c2O)c1)c1ccco1,-26%,–
CC(=O)Oc1ccc(Cl)cc1/C=C/c1ccc2ccccc2n1,–,23.1 µM (active)
CCc1nnc(NC(=O)C2Cc3ccccc3CN2S(=O)(=O)c2cccs2)s1 (stereo not given),11.4%,–
COc1ccc(-n2cnc3c(cnn3CCC#N)c2=N)cc1,-37.8%,–
Cc1sc2nc(CSC(C)C(=O)Nc3ccccn3)[nH]c(=O)c2c1C (stereo not given),9.27%,–
Cc1ccc(NC(=S)NC(=O)c2cccs2)cc1F,51.5%,–

Compound,"activity change, positive = activation",Potency
O=C(N/N=C(\c1ccccc1)c1cccnc1)c1cccc(F)c1,53.8%,–
Cc1cc(C(=O)Nc2nc3c(s2)CCCC3)cs1,15.1%,–
Cc1ccc2c(c1)CCCN2C(=O)Nc1ccc2c(c1)OCO2,-5.86%,–
N#Cc1cccc(N=Cc2c(O)ccc3ccccc23)c1,16.7%,–
O=C(C1CCCN1S(=O)(=O)c1ccc(Cl)cc1)N1CCOCC1 (stereo not given),156%,–
CCOc1ccc(S(=O)(=O)c2c(C(=O)c3ccc(C)cc3)cnc3cc4c(cc23)OCCO4)cc1,-4.04%,–
C=Cc1ccc(Cn2c(=O)n(CCCOC)c(=O)c3sccc32)cc1,-29.1%,–
Cc1ccccc1Cn1nnc(-c2cccc(C(=O)O)c2)n1,-24.8%,–
O=C1NCCCc2c1oc1ccc(O)cc21,25.7%,–
CCCC(=O)NC(c1cccs1)c1cc([N+](=O)[O-])c2cccnc2c1O (stereo not given),-22.1%,–
C/C(=N\NC(=O)c1ccccc1)c1ccc(NC(=O)c2cccs2)cc1,-38.4%,–
COCC(=O)Nc1nnc(COc2ccccc2)s1,31.1%,–
O=C(/C(=N/N=C/c1ccc(O)c(O)c1)c1ccccc1)c1ccccc1,-13.4%,–
Cc1c(C(=O)OC2CCC(C)CC2)[nH]c2c1C(=O)CCC2 (stereo not given),-14.1%,–
CCOC(=O)c1sc(NC(=S)NC(=O)c2ccco2)nc1C,52.4%,–
O=C(CSc1nnc(-c2ccc(O)cc2)o1)N1CCOCC1,88.1%,–
CNC(=S)N/N=C/c1cc(Br)cc(Br)c1O,-14.3%,–
O=C1CCCC(O)=C1N=Nc1c(Cl)cc(Cl)cc1Cl,-8.49%,–
CC(C)c1ccc(OCC(=O)NC(C)c2ccccc2)cc1 (stereo not given),97.3%,–
CCOc1ccc(NC(=O)c2cnsn2)cc1,-11.8%,–
